Source: PubChem BioAssay (NCATS)
Results filed as inconclusive are left out. Unmarked numbers belong to inactive results. Activity calls are given as the source filed them. Calls follow the shape of the dose curve; as a rule, active = well fitted cell-killing curve with a large enough effect; inconclusive = small, poorly fitted or top-dose-only effect, or effect the other way; inactive = flat fitted curve, though single readings scatter.

system: OV90; test: Primary qHTS to identify gynecologic anti-cancer compounds using libraries of approved drugs and bioactive compounds (AID 1345084); details: Gynecologic cancer cell panel viability, ATPlite luminescence, 48 h; series mostly up to 57.5 µM; activity change, negative = cytotoxicity: at the top concentration; also: nearly all actives have a fitted effect of over 55% in size
Outline: (§1)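 ATP-based viability (ATPlite), 1,000 cells/well, 16 h pre-incubation, 48 h compound at 37 C, 5% CO2, 15 min RT before read.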
% is scaled to controls: 0 for no effect and ±100 for the full control effect; potency is read from the fitted curve at half-maximal effect.

Row | SMILES | activity change, negative = cytotoxicity | Potency
1 | O=C(Nc1nc2cccc(-c3ccc(CN4CCS(=O)(=O)CC4)cc3)n2n1)C1CC1 | -4% | –
2 | Cc1cn2cc(C(=O)N(C)CCO)cc(N[C@@H]3CCOc4cccc(C)c43)c2n1 | 8.89% | –
3 | Cc1nc(Nc2n[nH]c3c2CN(C(=O)N[C@H](CN(C)C)c2ccccc2)C3(C)C)c2sccc2n1 | – | 1.58 µM (active)
4 | COc1cc(C(=O)N2CCC(N3CCN(C)CC3)CC2)ccc1Nc1ncc2c(n1)N(C)c1ccccc1C(=O)N2C | -33.8% | –
5 | Cc1[nH]nc2ccc(-c3cncc(OC[C@@H](N)Cc4ccccc4)c3)cc12 | – | 3.55 µM (active)
6 | O=C(CCCCCCNC(=O)c1cnc(N(c2ccccc2)c2ccccc2)nc1)NO | – | 8.91 µM (active)
7 | Nc1ncnc2c1c(-c1cnc3[nH]ccc3c1)nn2C1CCCC1 | – | 5.01 µM (active)
8 | CC(=O)SC[C@@H](C)C(=O)N1CCC[C@H]1C(=O)N[C@@H](Cc1ccccc1)C(=O)O | -7.48% | –
9 | C[C@@H](Oc1cc(-c2cnn(C3CCNCC3)c2)cnc1N)c1c(Cl)ccc(F)c1Cl | – | 25.1 µM (active)
10 | Nc1cc(C(F)(F)F)c(-c2cc(N3CCOCC3)nc(N3CCOCC3)n2)cn1 | – | 10 µM (active)
11 | Cc1ccc(C(N)=O)cc1Nc1nccc(-c2cn(C(C)C)c3cnccc23)n1 | – | 17.8 µM (active)
12 | CC(=O)Nc1sc2c(c1-c1nc3ccccc3s1)CNC2 | -10.7% | –
13 | Cc1cn(-c2cc(NC(=O)c3ccc(C)c(Nc4nccc(-c5cccnc5)n4)c3)cc(C(F)(F)F)c2)cn1 | -3.06% | –
14 | O=C(c1ccc(Nc2nccc(-c3cc4ccccc4s3)n2)cc1)N1CCC(N2CCCC2)CC1 | -18.9% | –
15 | CN1CCC(CNc2ccc3ncc(-c4cccc(OC(F)(F)F)c4)n3n2)CC1 | -35.8% | –
16 | NC(=O)c1cccc2cn(-c3ccc([C@@H]4CCCNC4)cc3)nc12 | -4.64% | –
17 | Cc1cc(CN2CCN(c3c(Br)cnc4nc(-c5ccc(N6CCN(C)CC6)cc5)[nH]c34)CC2)no1 | 4.75% | –
18 | CC(C)Nc1cc(C(F)(F)F)cc2nc(NC(=O)c3cccnc3)nn12 | 10.4% | –
19 | COc1cc2c(Oc3ccc(-c4cnc(Nc5ccc(F)cc5)n(C)c4=O)cc3F)ccnc2cc1OCCCN1CCOCC1 | -26.8% | –

Row | SMILES | activity change, negative = cytotoxicity | Potency
20 | CCc1cc2c(cc1N1CCC(N3CCOCC3)CC1)C(C)(C)c1[nH]c3cc(C#N)ccc3c1C2=O | 8.77% [at 25.3 µM] | –
21 | CN(C)CC(C)(C)CNc1nn2c(-c3ccccc3)nnc2cc1C1CCC1 | 3.05% | –
22 | Cc1cc(C(=O)N2CCN(c3cccc(Cl)c3)CC2)n(-c2ccccc2)n1 | -0.66% | –
23 | CCOC(=O)C1=C(C)NC2=C(C(=O)CC(C)(C)C2)C1c1ccc(-c2ccccc2)cc1 (stereo not drawn) | -13% | –
24 | CC(C)CC(=O)Nc1n[nH]c2c1CN(C(=O)C1CCN(C)CC1)C2(C)C | – | 7.94 µM (active)
25 | COc1ccc(C(=O)CC2(O)C(=O)Nc3c(Cl)ccc(Cl)c32)cc1 (stereo not drawn) | -3.46% | –
26 | CN1CCN(Cc2ccc(NC(=O)Nc3ccc(Oc4cc(NC(=O)C5CC5)ncn4)cc3)cc2C(F)(F)F)CC1 | – | 0.631 µM (active)
27 | CC(C)c1cc(-c2n[nH]c(=O)n2-c2ccc3c(ccn3C)c2)c(O)cc1O | – | 2.51 µM (active)
28 | Cn1c2ccccc2c2c3c(c4c5ccccc5n(CCC#N)c4c21)CNC3=O | -16.1% | –
29 | COC(=O)C1=C(C)NC(C)=C(C(=O)OCCN2CCN(C(c3ccccc3)c3ccccc3)CC2)C1c1cccc([N+](=O)[O-])c1 (stereo not drawn) | -26.3% | –
30 | COc1cc(-c2nn(C3CCC(N4CCN(C(C)=O)CC4)CC3)c3ncnc(N)c23)ccc1NC(=O)c1cc2ccccc2n1C (stereo not drawn) | -23.6% | –
31 | CC1(C)CC(=O)c2c(C(F)(F)F)nn(-c3ccc(C(N)=O)c(NC4CCC(OC(=O)CN)CC4)c3)c2C1 (stereo not drawn) | – | 0.355 µM (active)
32 | CC(C)(O)CCc1ccc(OCc2cc(-c3cccc(OC(F)F)c3)c3ncccc3c2)cc1 | -7.86% | –
33 | Cc1c(C)n(Cc2ccc(-c3ccccc3C(=O)O)cc2)c2ccc(C(=O)N[C@@H](C)c3ccc([N+](=O)[O-])cc3)cc12 | -4.29% | –
34 | CS(=O)(=O)c1ccc(-c2cnc(N)c(C(=O)Nc3ccccc3)n2)cc1 | -6.95% | –
35 | Cc1ccc2nc(NC(=O)CSc3nc4c(c(=O)n3-c3ccccc3)SCC4)sc2c1 | -12.8% | –
36 | COC(=O)Nc1nc2ccc(C(=O)c3ccc(F)cc3)cc2[nH]1 | -3.78% | –
37 | CNC(=O)c1c(F)cccc1Nc1nc(Nc2cc3c(cc2OC)CCN3C(=O)CN(C)C)nc2[nH]ccc12 | -23.6% | –
38 | NCC(=O)Nc1ccc(-n2nc(C(F)(F)F)cc2-c2ccc3c(ccc4ccccc43)c2)cc1 | 2.33% | –

system: PA-1; test: as above; details: Gynecologic cancer cell panel viability, ATPlite luminescence, 48 h; series mostly up to 57.5 µM; activity change, negative = cytotoxicity: at the top concentration
Outline: as §1

Row | SMILES | Potency | activity change, negative = cytotoxicity
39 | Cc1[nH]nc2ccc(-c3cncc(OC[C@@H](N)Cc4ccccc4)c3)cc12 | 3.55 µM (active) | –
40 | O=C(CCCCCCNC(=O)c1cnc(N(c2ccccc2)c2ccccc2)nc1)NO | 3.16 µM (active) | –
41 | Nc1ncnc2c1c(-c1cnc3[nH]ccc3c1)nn2C1CCCC1 | 8.91 µM (active) | –
42 | CC(=O)SC[C@@H](C)C(=O)N1CCC[C@H]1C(=O)N[C@@H](Cc1ccccc1)C(=O)O | – | 9.89%
43 | C[C@@H](Oc1cc(-c2cnn(C3CCNCC3)c2)cnc1N)c1c(Cl)ccc(F)c1Cl | 14.1 µM (active) | –
44 | Nc1cc(C(F)(F)F)c(-c2cc(N3CCOCC3)nc(N3CCOCC3)n2)cn1 | 6.31 µM (active) | –
45 | CC(=O)Nc1sc2c(c1-c1nc3ccccc3s1)CNC2 | 31.6 µM (active) | –
46 | Cc1cn(-c2cc(NC(=O)c3ccc(C)c(Nc4nccc(-c5cccnc5)n4)c3)cc(C(F)(F)F)c2)cn1 | 12.6 µM (active) | –
47 | CN1CCC(CNc2ccc3ncc(-c4cccc(OC(F)(F)F)c4)n3n2)CC1 | – | -22.1%
48 | CCc1cc2c(cc1N1CCC(N3CCOCC3)CC1)C(C)(C)c1[nH]c3cc(C#N)ccc3c1C2=O | – | 13.2% [at 25.3 µM]
49 | CN(C)CC(C)(C)CNc1nn2c(-c3ccccc3)nnc2cc1C1CCC1 | – | 4.33%
50 | Cc1cc(C(=O)N2CCN(c3cccc(Cl)c3)CC2)n(-c2ccccc2)n1 | 5.01 µM (active) | –
51 | CC(C)CC(=O)Nc1n[nH]c2c1CN(C(=O)C1CCN(C)CC1)C2(C)C | 0.447 µM (active) | –
52 | COc1ccc(C(=O)CC2(O)C(=O)Nc3c(Cl)ccc(Cl)c32)cc1 (stereo not drawn) | 8.91 µM (active) | –
53 | CN1CCN(Cc2ccc(NC(=O)Nc3ccc(Oc4cc(NC(=O)C5CC5)ncn4)cc3)cc2C(F)(F)F)CC1 | 0.794 µM (active) | –
54 | CC(C)c1cc(-c2n[nH]c(=O)n2-c2ccc3c(ccn3C)c2)c(O)cc1O | 0.251 µM (active) | –
55 | CC1(C)CC(=O)c2c(C(F)(F)F)nn(-c3ccc(C(N)=O)c(NC4CCC(OC(=O)CN)CC4)c3)c2C1 (stereo not drawn) | 0.316 µM (active) | –
56 | CC(C)(O)CCc1ccc(OCc2cc(-c3cccc(OC(F)F)c3)c3ncccc3c2)cc1 | – | -20%
57 | Cc1ccc2nc(NC(=O)CSc3nc4c(c(=O)n3-c3ccccc3)SCC4)sc2c1 | – | -8.9%
58 | COC(=O)Nc1nc2ccc(C(=O)c3ccc(F)cc3)cc2[nH]1 | 2 µM (active) | –
